Measured values as given in PubChem BioAssay (EPA / NIEHS).
Records with an inconclusive call do not appear. Calls of active or inactive are those of the source. The calls were made as follows, unless noted: active = hit-call score of the fitted dose curve at least 0.9, where 1 is the maximum; inconclusive = response in the unintended direction; inactive = score below 0.9.

Tests used:
[1] = ATG_TCF_b_cat_CIS: Attagene CIS-FACTORIAL HepG2 Assay for human T-Cell-Factor with beta-catenin (TCF/b-cat) (AID 2282965; active = hit-call score of the fitted dose curve at least 0.9, where 1 is the maximum; inactive = score below 0.9); conditions: HepG2 TCF/beta-catenin cis-reporter transcription, actives raise or lower the signal
Method in brief: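 Measured: reporter mRNA in HepG2 transiently transfected with cis-promoter reporter units, 24 h after chemical addition. Fitting was bidirectional, DMSO as negative control.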

[2] = ATG_TAL_CIS: Attagene CIS-FACTORIAL HepG2 Assay for human TAL Basal Promoter (AID 2282966; active = hit-call score of the fitted dose curve at least 0.9, where 1 is the maximum; inactive = score below 0.9;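 also: background control endpoint measuring basal TAL promoter reporter mRNA not a specific factor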); conditions: HepG2 Attagene cis-factorial TAL promoter reporter; actives raise or lower the signal
Method in brief: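 Endogenous transcription-factor activity is sensed in HepG2 cells through transfected cis-promoter reporter constructs. After 24 h dosing, reporter transcripts are quantified by RT-PCR and capillary electrophoresis. Gain or loss of signal is fitted relative to DMSO.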

[3] = ATG_VDRE_CIS: Attagene CIS-FACTORIAL HepG2 Assay for human Vitamin D Receptor Element (VDRE) (AID 2282968; active = hit-call score of the fitted dose curve at least 0.9, where 1 is the maximum; inactive = score below 0.9); conditions: HepG2 VDRE cis-reporter transcription, actives raise or lower the signal
Method in brief: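 Measures endogenous factor activity through cis-element-driven reporter transcripts in transiently transfected HepG2. Cells are treated 24 h; reporter mRNA is quantified by RT-PCR and capillary electrophoresis; fitting is bidirectional.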

[4] = target: Steroid hormone receptor ERR1 (Homo sapiens) (UniProt P11474); assay: ATG_ERRa_TRANS: Attagene TRANS-FACTORIAL HepG2 Assay for human Estrogen-Related Receptor alpha (ERRa) (AID 2282971); conditions: HepG2 Attagene TRANS reporter, ERRa transactivation
Sequence of Steroid hormone receptor ERR1 (Homo sapiens) (P11474 whole entry, looked up, the tested form may be a part): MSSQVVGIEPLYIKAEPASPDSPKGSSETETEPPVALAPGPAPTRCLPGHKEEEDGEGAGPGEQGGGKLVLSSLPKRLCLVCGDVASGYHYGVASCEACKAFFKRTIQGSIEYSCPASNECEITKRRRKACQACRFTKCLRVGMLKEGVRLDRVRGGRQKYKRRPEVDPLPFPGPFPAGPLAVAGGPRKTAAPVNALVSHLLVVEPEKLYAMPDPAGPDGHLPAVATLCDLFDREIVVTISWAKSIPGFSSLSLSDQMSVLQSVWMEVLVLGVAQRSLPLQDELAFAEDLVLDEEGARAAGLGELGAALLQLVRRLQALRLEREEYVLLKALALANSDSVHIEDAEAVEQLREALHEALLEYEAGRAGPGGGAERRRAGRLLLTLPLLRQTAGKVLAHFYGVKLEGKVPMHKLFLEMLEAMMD
Method in brief: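 HepG2 cells were transiently transfected with multiple GAL4-UAS reporter units, then dosed with compound for 24 h. Total RNA was reverse-transcribed, reporter cDNA PCR-amplified and fluorescently labelled, and fragments resolved by capillary electrophoresis; induction was compared with DMSO.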

[5] = target: X-box-binding protein 1 (Homo sapiens) (UniProt P17861); assay: ATG_Xbp1_CIS: Attagene CIS-FACTORIAL HepG2 Assay for human X-box Binding Protein 1 (XBP1) (AID 2282972; active = hit-call score of the fitted dose curve at least 0.9, where 1 is the maximum; inactive = score below 0.9); conditions: HepG2 XBP1 cis-element reporter, Attagene multiplex; actives raise or lower the signal
Sequence of X-box-binding protein 1 (Homo sapiens) (P17861 whole entry, looked up): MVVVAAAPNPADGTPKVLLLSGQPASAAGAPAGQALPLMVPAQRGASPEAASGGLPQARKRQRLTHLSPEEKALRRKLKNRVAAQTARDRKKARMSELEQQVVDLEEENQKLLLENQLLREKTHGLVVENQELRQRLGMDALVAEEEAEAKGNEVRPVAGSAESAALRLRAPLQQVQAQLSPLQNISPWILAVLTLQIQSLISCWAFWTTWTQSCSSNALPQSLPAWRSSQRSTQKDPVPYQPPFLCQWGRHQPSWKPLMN
Method in brief: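 Changes in reporter transcript abundance, read by RT-PCR and capillary electrophoresis, reflect endogenous transcription factor activity. Transfected HepG2 cells received compound for 24 hours; DMSO defined baseline for bidirectional analysis.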

[6] = ATG_M_19_TRANS: Attagene TRANS-FACTORIAL HepG2 Assay for M19 Transcription Factor (Internal Marker) (AID 2282974); conditions: HepG2 Attagene TRANS-FACTORIAL M19 internal marker reporter
Method in brief: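 After transfection of HepG2 with GAL4-UAS-driven reporter constructs, cells are dosed for 24 h. Total RNA is reverse-transcribed, reporter sequences PCR-amplified and labelled, then HpaI-digested and sized by capillary electrophoresis.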

[7] = target: Estrogen-related receptor gamma (Homo sapiens) (UniProt P62508); assay: ATG_ERRg_TRANS: Attagene TRANS-FACTORIAL HepG2 Assay for human Estrogen-Related Receptor gamma (ERRg) (AID 2282977); conditions: HepG2 Attagene TRANS reporter, ERRg transactivation;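 also: hits increase reporter signal over DMSO so potencies reflect activators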
Sequence of Estrogen-related receptor gamma (Homo sapiens) (P62508 whole entry, looked up, the tested form may be a part): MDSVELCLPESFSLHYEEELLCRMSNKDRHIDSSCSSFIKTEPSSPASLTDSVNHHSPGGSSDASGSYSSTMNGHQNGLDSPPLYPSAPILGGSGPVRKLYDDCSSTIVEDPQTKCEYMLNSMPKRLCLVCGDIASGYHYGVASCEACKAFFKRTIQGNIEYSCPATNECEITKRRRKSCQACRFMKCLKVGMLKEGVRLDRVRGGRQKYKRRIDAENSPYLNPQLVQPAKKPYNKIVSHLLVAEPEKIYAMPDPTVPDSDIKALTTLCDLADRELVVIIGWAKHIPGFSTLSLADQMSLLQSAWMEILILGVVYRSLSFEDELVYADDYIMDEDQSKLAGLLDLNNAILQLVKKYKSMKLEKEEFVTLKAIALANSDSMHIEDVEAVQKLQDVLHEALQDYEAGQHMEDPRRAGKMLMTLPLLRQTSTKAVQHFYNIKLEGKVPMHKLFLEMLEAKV
Method in brief: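 Exogenous NR-Gal4 chimera activity was assessed in HepG2 cells bearing transfected GAL4-UAS reporters. After 24 h dosing, total RNA underwent RT-PCR, fluorescent primer extension and HpaI digestion before capillary electrophoresis, with gain of signal scored against DMSO.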

[8] = target: Oxysterols receptor LXR-beta (Homo sapiens) (UniProt P55055); assay: ATG_LXRb_TRANS: Attagene TRANS-FACTORIAL HepG2 Assay for human Liver X Receptor beta (LXRb) (AID 2282981); conditions: HepG2 Attagene TRANS GAL4-LXRb reporter, mRNA
Sequence of Oxysterols receptor LXR-beta (Homo sapiens) (P55055 whole entry, looked up, the tested form may be a part): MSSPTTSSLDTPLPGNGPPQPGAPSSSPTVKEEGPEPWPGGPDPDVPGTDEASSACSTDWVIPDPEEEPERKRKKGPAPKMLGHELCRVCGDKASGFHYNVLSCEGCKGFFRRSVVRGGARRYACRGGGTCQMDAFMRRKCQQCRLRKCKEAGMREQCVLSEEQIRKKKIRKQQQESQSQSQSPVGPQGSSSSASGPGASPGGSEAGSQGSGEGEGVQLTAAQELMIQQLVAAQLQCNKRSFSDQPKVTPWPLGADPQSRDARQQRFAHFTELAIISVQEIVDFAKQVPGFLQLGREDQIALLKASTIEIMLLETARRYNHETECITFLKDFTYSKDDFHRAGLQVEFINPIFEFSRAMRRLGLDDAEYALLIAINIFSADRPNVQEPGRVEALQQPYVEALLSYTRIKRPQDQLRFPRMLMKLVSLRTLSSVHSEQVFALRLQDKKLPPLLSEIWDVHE
Method in brief: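 After 24 h of chemical treatment, transfected HepG2 cells yield total RNA; reporter cDNA is PCR-amplified, FAM-labelled, HpaI-cut and run on capillary electrophoresis. Signal reflects chimeric LXRb-Gal4 activity on GAL4-UAS reporters.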

[9] = target: Hepatocyte nuclear factor 4-alpha (Homo sapiens) (UniProt P41235); assay: ATG_HNF4a_TRANS: Attagene TRANS-FACTORIAL HepG2 Assay for human Hepatocyte Nuclear Factor 4 alpha (HNF4a) (AID 2282982); conditions: HepG2 HNF4a transactivation reporter, mRNA readout
Sequence of Hepatocyte nuclear factor 4-alpha (Homo sapiens) (P41235 whole entry, looked up): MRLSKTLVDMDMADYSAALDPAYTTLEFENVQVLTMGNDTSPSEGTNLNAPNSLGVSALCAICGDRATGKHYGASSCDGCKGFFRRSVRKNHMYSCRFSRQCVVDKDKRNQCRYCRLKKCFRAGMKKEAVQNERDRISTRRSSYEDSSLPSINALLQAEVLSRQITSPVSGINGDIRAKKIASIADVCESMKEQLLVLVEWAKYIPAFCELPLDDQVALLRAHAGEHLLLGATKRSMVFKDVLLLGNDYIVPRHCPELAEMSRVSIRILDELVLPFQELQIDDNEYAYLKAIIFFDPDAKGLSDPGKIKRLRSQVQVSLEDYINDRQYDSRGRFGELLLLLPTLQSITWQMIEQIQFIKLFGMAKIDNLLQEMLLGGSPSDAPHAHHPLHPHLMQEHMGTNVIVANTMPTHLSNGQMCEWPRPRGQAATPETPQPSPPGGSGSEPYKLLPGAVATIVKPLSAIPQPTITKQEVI
Method in brief: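 Multiplexed reporter assay: transfected HepG2, 24 h exposure, total RNA → oligo(dT) RT → PCR → 6-FAM extension → HpaI digest → CE fluorescence. DMSO = negative control.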

[10] = ATG_M_06_TRANS: Attagene TRANS-FACTORIAL HepG2 Assay for M06 Transcription Factor (Internal Marker) (AID 2282983); conditions: HepG2 Attagene TRANS M06 internal marker reporter;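 also: reporter transcript level by RT-PCR then capillary electrophoresis fluorescence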
Method in brief: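 Human liver HepG2 cells bearing transiently transfected chimeric NR-GAL4 reporter units were treated with chemicals for 24 h. Total RNA was reverse-transcribed, reporter sequences amplified and labelled, then quantified by capillary electrophoresis. Activity was fitted upward relative to DMSO.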

[11] = target: Nuclear receptor subfamily 4 group A member 2 (Homo sapiens) (UniProt P43354); assay: ATG_NURR1_TRANS: Attagene TRANS-FACTORIAL HepG2 Assay for human Nuclear Receptor Related Protein 1 (NURR1) (AID 2282985); conditions: HepG2 Attagene TRANS reporter, mRNA readout
Sequence of Nuclear receptor subfamily 4 group A member 2 (Homo sapiens) (P43354 whole entry, looked up, the tested form may be a part): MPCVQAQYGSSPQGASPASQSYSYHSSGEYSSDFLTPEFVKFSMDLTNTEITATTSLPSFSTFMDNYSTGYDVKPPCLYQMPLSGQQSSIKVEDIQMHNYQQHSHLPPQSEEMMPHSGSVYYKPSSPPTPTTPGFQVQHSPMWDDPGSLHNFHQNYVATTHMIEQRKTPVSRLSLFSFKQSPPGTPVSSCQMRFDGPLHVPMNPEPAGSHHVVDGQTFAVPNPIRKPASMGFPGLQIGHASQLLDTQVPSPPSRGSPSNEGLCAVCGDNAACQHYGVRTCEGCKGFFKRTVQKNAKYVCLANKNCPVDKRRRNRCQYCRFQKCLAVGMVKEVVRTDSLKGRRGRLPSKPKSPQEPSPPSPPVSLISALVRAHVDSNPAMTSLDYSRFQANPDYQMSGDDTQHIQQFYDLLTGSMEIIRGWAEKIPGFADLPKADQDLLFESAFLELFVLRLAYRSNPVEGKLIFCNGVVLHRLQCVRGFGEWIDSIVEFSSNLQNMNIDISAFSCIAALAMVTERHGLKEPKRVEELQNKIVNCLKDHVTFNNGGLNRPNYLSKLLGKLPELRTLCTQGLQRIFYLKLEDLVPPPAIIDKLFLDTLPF
Method in brief: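 Measures transcriptional activation by an exogenous NR-Gal4 chimera in transfected HepG2 liver cells. After 24 h, reporter RNA is reverse-transcribed, amplified and resolved by capillary electrophoresis; DMSO defines baseline.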

[12] = target: Transcriptional activator Myb (Homo sapiens) (UniProt P10242); assay: ATG_Myb_CIS: Attagene CIS-FACTORIAL HepG2 Assay for human Myeloblastosis (Myb) Proto-Oncogene Transcription Factor (AID 2282986; active = hit-call score of the fitted dose curve at least 0.9, where 1 is the maximum; inactive = score below 0.9); conditions: HepG2 Attagene CIS-FACTORIAL Myb reporter transcription; actives raise or lower the signal
Sequence of Transcriptional activator Myb (Homo sapiens) (P10242 whole entry, looked up): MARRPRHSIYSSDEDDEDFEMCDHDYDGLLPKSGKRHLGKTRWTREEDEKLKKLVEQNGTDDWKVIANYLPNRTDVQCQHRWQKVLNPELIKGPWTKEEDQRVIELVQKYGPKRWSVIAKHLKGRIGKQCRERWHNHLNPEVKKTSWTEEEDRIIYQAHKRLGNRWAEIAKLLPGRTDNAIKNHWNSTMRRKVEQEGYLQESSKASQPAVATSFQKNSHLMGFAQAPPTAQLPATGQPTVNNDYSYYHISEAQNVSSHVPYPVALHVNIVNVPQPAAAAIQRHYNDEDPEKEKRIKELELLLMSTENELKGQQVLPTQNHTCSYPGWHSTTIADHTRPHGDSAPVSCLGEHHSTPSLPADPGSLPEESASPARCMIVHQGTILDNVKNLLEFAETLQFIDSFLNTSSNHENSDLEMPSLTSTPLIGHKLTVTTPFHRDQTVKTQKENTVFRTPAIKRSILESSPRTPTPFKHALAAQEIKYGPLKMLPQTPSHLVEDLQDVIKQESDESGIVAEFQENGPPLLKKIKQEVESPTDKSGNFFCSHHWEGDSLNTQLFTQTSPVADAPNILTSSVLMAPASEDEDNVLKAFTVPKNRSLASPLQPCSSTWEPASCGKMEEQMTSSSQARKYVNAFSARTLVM
Method in brief: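 Endogenous transcription factor activity at a Myb-responsive cis element is reported in human liver HepG2 cells after 24 h chemical treatment. Reporter mRNA is detected by RT-PCR and capillary electrophoresis fluorescence, with DMSO as baseline.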

[13] = target: Glucocorticoid receptor (Homo sapiens) (UniProt P04150); assay: ATG_GR_TRANS: Attagene TRANS-FACTORIAL HepG2 Assay for human Glucocorticoid Receptor (GR) (AID 2282978); conditions: HepG2 Attagene TRANS GR reporter, mRNA transcription;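 also: activators score as hits since higher reporter transcript over DMSO is fitted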
Sequence of Glucocorticoid receptor (Homo sapiens) (P04150 whole entry, looked up): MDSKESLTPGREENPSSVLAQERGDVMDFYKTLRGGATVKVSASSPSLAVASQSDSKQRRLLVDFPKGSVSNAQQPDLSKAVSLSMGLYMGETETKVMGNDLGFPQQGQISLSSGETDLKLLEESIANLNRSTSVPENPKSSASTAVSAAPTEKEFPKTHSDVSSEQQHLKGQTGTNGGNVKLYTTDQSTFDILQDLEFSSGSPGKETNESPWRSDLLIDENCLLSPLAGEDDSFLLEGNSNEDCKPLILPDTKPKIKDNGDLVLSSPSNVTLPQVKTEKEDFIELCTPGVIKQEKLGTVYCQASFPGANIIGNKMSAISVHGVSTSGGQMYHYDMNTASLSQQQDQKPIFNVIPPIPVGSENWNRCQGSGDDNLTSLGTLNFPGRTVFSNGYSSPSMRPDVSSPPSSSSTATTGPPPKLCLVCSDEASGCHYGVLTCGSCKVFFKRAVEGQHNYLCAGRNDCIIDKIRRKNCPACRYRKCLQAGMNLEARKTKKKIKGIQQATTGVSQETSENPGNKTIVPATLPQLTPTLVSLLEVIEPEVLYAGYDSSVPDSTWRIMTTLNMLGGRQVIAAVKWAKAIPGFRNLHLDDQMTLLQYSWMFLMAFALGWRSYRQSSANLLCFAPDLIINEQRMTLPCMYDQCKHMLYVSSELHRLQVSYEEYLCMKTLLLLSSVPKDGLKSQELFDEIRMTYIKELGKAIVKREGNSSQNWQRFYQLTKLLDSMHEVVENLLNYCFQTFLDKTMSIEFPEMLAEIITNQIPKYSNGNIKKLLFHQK
Method in brief: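 Multiplexed TRANS reporter system, HepG2; 24 h exposure; RNA → oligo(dT) RT → reporter-specific PCR → 6-FAM primer extension → HpaI cut → CE fluorescence. Gain-of-signal vs DMSO.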

[14] = target: Bile acid receptor (Homo sapiens) (UniProt Q96RI1); assay: ATG_FXR_TRANS: Attagene TRANS-FACTORIAL HepG2 Assay for Farnesoid X Receptor (FXR) (AID 2282979); conditions: HepG2 Attagene TRANS FXR-GAL4 reporter transcription;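 also: hits raise reporter mRNA above DMSO so AC50 marks FXR activation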
Method in brief: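 Chimeric FXR-GAL4 activity in transiently transfected human HepG2 liver cells is scored as induction of reporter mRNA after 24 h of dosing. Detection uses RT-PCR with fluorescent labelling and capillary electrophoresis, with DMSO serving as baseline.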

[15] = target: Oxysterols receptor LXR-alpha (Homo sapiens) (UniProt Q13133); assay: ATG_LXRa_TRANS: Attagene TRANS-FACTORIAL HepG2 Assay for human Liver X Receptor alpha (LXRa) (AID 2282980); conditions: HepG2 Attagene TRANS reporter, LXRa transactivation
Method in brief: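 Transient HepG2 transfectants, 24 h dosing, RT-PCR/CE mRNA reporter quantitation; gain-of-signal vs DMSO.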

[16] = ATG_M_32_TRANS: Attagene TRANS-FACTORIAL HepG2 Assay for M32 Transcription Factor (Internal Marker) (AID 2282984); conditions: HepG2 Attagene TRANS M32 internal marker reporter;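 also: transcript level of a background control reporter unit measured by RT-PCR and capillary electrophoresis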
Method in brief: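 Cell-based TRANS-format assay in HepG2: exogenous chimeric GAL4 reporter units transiently expressed, compounds applied 24 h. Reporter mRNA detected by RT-PCR plus capillary electrophoresis; this readout is an internal background marker.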

[17] = ATG_TGFb_CIS: Attagene CIS-FACTORIAL HepG2 Assay for human Transforming Growth Factor (TGF) (AID 2282967; active = hit-call score of the fitted dose curve at least 0.9, where 1 is the maximum; inactive = score below 0.9); conditions: HepG2 Attagene CIS TGFb reporter, mRNA transcription; actives raise or lower the signal
Method in brief: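 Endogenous TGFB1-linked transcription factor activity read as reporter mRNA via RT-PCR and capillary electrophoresis, 24 h after dosing transiently transfected HepG2 cells. Gain or loss of signal fitted relative to DMSO.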

[18] = target: Nuclear receptor subfamily 1 group I member 3 (Homo sapiens) (UniProt Q14994); assay: ATG_CAR_TRANS: Attagene TRANS-FACTORIAL HepG2 Assay for human Constitutive Androstane Receptor (CAR) (AID 2282969); conditions: HepG2 Attagene TRANS-FACTORIAL CAR reporter;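 also: activators raise reporter mRNA above DMSO so AC50 marks induction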
Method in brief: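 Signal is reporter mRNA induction relative to DMSO, measured 24 h after dosing by RT-PCR with fluorescent primer extension and capillary electrophoresis. Human HepG2 liver cells carried transiently transfected chimeric NR-Gal4/GAL4-UAS reporter constructs.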

[19] = target: Estrogen receptor (Homo sapiens) (UniProt P03372); assay: ATG_ERa_TRANS: Attagene TRANS-FACTORIAL HepG2 Assay for human Estrogen Receptor alpha (ERa) (AID 2282970); conditions: HepG2 Attagene TRANS ERa GAL4 reporter, mRNA
Sequence of Estrogen receptor (Homo sapiens) (P03372 whole entry, looked up, the tested form may be a part): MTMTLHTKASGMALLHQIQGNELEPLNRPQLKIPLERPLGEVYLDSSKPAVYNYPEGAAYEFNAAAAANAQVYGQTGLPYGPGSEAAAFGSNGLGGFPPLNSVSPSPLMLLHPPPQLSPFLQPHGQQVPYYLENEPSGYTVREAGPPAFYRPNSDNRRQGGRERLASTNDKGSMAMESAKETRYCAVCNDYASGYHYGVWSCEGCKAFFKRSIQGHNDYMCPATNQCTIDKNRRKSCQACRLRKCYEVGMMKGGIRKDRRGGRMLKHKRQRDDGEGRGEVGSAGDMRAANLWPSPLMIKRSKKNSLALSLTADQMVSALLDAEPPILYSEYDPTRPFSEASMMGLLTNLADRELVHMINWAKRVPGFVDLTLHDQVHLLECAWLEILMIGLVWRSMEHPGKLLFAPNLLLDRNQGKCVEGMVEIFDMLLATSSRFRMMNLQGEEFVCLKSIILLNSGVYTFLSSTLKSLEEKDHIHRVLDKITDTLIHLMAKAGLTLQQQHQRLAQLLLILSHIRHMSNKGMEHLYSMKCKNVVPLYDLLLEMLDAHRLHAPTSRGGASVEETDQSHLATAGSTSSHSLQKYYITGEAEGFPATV
Method in brief: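 Transfected HepG2 cells carrying GAL4-UAS-driven reporter units were dosed for 24 hours. Total RNA was reverse-transcribed, reporter sequences PCR-amplified, FAM-labelled, HpaI-digested and resolved by capillary electrophoresis. Increases over DMSO control defined activity.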

[20] = ATG_GAL4_TRANS: Attagene TRANS-FACTORIAL HepG2 Assay for GAL4 (Internal Marker) (AID 2282976); conditions: HepG2 Attagene TRANS GAL4 internal marker reporter
Method in brief: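 Fluorescence from capillary electrophoresis of labelled RT-PCR products quantifies reporter mRNA induction after 24 h dosing of HepG2 cells carrying transfected GAL4-UAS reporter transcription units. Vehicle DMSO serves as baseline.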

Measured: AC50

CCCCCC(=O)O
not listed: [13] | [14] | [15] | [16] | [17] | [18] | [19] | [20]
inactive: all other assays above

CN1CCN(Cc2cc(-c3ccc4[nH]c(=O)oc4c3)co2)[C@@H](c2ccc(F)cc2)C1
inactive: [2] | [5] | [6] | [13] | [14] | [15] | [10] | [16] | [11] | [12]
active: [1] 25.7 µM | [3] 27.4 µM

Cc1ccc(C(C)C)c(O)c1
active: [19] 46.1 µM
not listed: [2] | [4] | [6] | [14] | [15] | [16]
inactive: all other assays above

Cc1ccc(C)c(C)c1
inactive: [1] | [2] | [3] | [18] | [19] | [5] | [6] | [13] | [11] | [12]

CCCCCCCCCCC
inactive: [1] | [2] | [4] | [5] | [6] | [20] | [13] | [9] | [10] | [12]
